GALK inhibitor – inhibitors of human galactokinase; P51570; AID 1868; Purified GALK, Kinase-Glo residual ATP luminescence; 0.007% of 270,000 active; Potency, µM (top dose mostly 57.5 µM), inactives show at the highest dose activity change, negative = inhibition, hits mostly inhibitors; further: potency means the concentration at half of the fitted maximal effect
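Quantitative HTS: GALK 5 nM, ATP 35 uM, galactose 100 uM, 1 h room temperature, then luciferase-based ATP detection.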
PLK1 PBD block – PLK1 (human) polo-box domain binding inhibition; Plk1 PBD binding of FITC phosphopeptide, fluorescence polarization; 2.8% of 360,000 active; Potency, µM, without a hit: max response, negative = inhibition, hits mostly inhibitors; further: potency means the concentration at half of the fitted maximal effect; series mostly up to about 57 µM; nearly all actives have a fitted effect of over 65% in size
VDR inhibitor – blocks the human vitamin D receptor | VDR-SRC2-3 peptide fluorescence polarization, 2 h | P11473 | AID 504847 | Potency, µM, inactives show max response, negative = inhibition, hits mostly inhibitors | 0.93% of 400,000 active; further: potency means the concentration at half of the fitted maximal effect
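Reagent solutions, kept cold and dark, are dispensed first; compounds are then pinned in at 23 nl, plates briefly spun, and incubated 2 h at ambient temperature. Inhibition of VDR–SRC2-3 peptide binding is read by fluorescence polarization.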
USP1-UAF1 inh – inhibitors of human USP1/UAF1 deubiquitinase; O94782; 0.23% of 390,000 active; Potency, µM (titrated, usually from 57.1 µM), for inactives: at the highest dose activity change, negative = inhibition, most hits filed as inhibitors; recombinant USP1/UAF1, Ub-Rhodamine cleavage fluorescence; further: potency means the concentration at half of the fitted maximal effect; nearly all actives have a fitted effect of over 60% in size
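USP1/UAF1 complex (1 nM) preincubated 15 min at room temperature with compound, then Ub-Rho substrate (150 nM final) added. Kinetic fluorescence at 480/540 nm over 6 reads at 60 s intervals; 50 mM HEPES pH 7.8, 0.5 mM EDTA, 0.1 mg/ml BSA, 1 mM TCEP, 0.01% Tween-20.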
Coupling enz – counter-screen for Giardia aldolase inhibitors: coupling enzyme system; AID 2472; coupling enzyme system counterscreen, AmpLite Red fluorescence; activity change, negative = inhibition, % at 58.2 µM, hits read low; 0.67% of 290,000 active; in the data active means activity change below about -30%
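Coupling enzymes only (glyceraldehyde-3-phosphate) + compound, at 57.5 uM final, 10 min RT; add substrate/coupling/AmpLite Red mix, 20 min RT; fluorescence ex 525/em 598 nm. Actives flag coupling-system interference.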
USP2a inh – USP2a (human) protease inhibition | 0.01% of 330,000 active | Potency, µM (highest dose often 38.3 µM), for inactives: top-dose activity change, negative = inhibition, most hits filed as inhibitors | USP2 core, Ub-CHOP2 coupled fluorogenic reporter, 485/531 | O75604;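 further: potency means the concentration at half of the fitted maximal effect; plate controls were DMSO wells for no effect and full inhibition by NEM control for full effect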
Target sequence (O75604 whole entry, looked up): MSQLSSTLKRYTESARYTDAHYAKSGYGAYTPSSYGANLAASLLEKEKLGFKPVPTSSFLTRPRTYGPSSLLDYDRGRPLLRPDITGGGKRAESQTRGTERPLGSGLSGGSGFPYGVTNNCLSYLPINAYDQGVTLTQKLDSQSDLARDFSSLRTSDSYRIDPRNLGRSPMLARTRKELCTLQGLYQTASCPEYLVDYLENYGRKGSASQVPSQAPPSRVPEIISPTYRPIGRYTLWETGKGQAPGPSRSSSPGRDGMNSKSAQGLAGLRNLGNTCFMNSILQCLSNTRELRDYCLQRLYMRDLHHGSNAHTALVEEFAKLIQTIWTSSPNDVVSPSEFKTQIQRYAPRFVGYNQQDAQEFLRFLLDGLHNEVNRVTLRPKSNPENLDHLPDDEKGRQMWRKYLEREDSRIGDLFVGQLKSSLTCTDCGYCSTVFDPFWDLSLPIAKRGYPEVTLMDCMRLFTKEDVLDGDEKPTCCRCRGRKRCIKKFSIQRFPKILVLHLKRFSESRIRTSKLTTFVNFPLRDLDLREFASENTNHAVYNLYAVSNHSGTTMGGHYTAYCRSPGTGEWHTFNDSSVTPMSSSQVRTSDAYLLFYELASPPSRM
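USP2 core (10nM final) preincubated 30min RT with compound in 20mM Tris-HCl pH 8.0, 2mM CaCl2, 2mM beta-mercaptoethanol, 0.05% CHAPS; 25nM Ub-CHOP2 plus 25nM reporter substrate added, fluorescence (Ex485/Em531) read after 60min.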
Active calls of the source: *; u = inconclusive; x = no result given. Shown are actives, neighbours in structure and some others; about 3.2% of the full set was active somewhere. Unless noted, the call rests on the fitted dose curve; in most records, active means well fitted curve in the direction sought with a large enough effect; inconclusive means small, poorly fitted or top-dose-only effect, or another doubt; inactive means no such curve, though single readings can be large; an effect the other way counts as inactive or inconclusive. Unless noted, on the % scale 0 is the no-effect control and ±100 the full control effect.

SMILES	GALK inhibitor	PLK1 PBD block	VDR inhibitor	USP1-UAF1 inh	Coupling enz	USP2a inh
COc1ccccc1NC(=O)CC(=O)c1ccccc1	3.9%	29.9µM*	u	-22.4%	2.3	-0.2%
O=C(c1ccc(S(=O)(=O)N2CCOCC2)cc1)N1CCc2ccccc21	0.6%	-4.3%	-11.7%	-22.0%	0.3	4.6%
O=C(COC(=O)[C@@H]1CCCN1C(=O)c1cccs1)Nc1ccc(Br)cc1	x	-16.1%	-16.6%	2.4%	x	2.9%
O=C(Nc1nc(-c2cccs2)cs1)C1=COCCO1	-3.7%	3.36µM*	u	-7.9%	-4.9	2.1%
N#C/C(=C\c1cccc([N+](=O)[O-])c1)C(=O)NCc1cccnc1	-3.4%	-17.8%	u	-25.5%	-0.7	1.5%
CC[C@H](NC(C)C)[C@H](O)c1ccc(O)c(O)c1	x	x	9.0%	x	-35.6*	x
CCN(CC)S(=O)(=O)c1cccc(-c2cn3cc(C)ccc3n2)c1	0.3%	-2.9%	11.5%	-26.7%	-25.9	-6.2%
O=Cc1ccc2noc(-c3ccc(F)cc3)c2c1	-0.3%	23.8µM*	-4.0%	-21.1%	0.7	11.5%
CC(NC(=O)c1cnccn1)c1ccc(S(N)(=O)=O)cc1 (stereo unspecified)	0.9%	26.7µM*	-21.8%	-18.6%	0.3	0.1%
Cc1cc2oc(C(=O)NCCc3ccc(S(N)(=O)=O)cc3)c(C)c2cc1C	1.8%	1.8%	1.9%	-18.8%	3.0	0.1%
Cc1ccc2cc(CN(Cc3cccs3)C(=O)c3ccco3)c3nnnn3c2c1C	0.8%	x	x	x	-2.5	1.7%
O=C(O)c1ccc(-n2cccc2/C=C2/NC(=O)N(c3ccccc3)C2=O)cc1	x	18.9µM*	-14.4%	5.0%	-1.7	1.5%
O=C(Nc1ccccc1)c1ccc(COc2ccccc2)cc1	4.3%	29.9µM*	u	-16.3%	0.9	4.9%
COc1ccc2nc(N3C(=O)C(O)=C(C(=O)c4ccco4)C3c3ccc(C)o3)sc2c1 (stereo unspecified)	x	18.9µM*	u	-5.8%	x	-0.5%
COc1ccc(NC2CCCN(C(=O)CSc3ccccn3)C2)cc1OC (stereo unspecified)	-1.2%	23.8µM*	-10.8%	u	-28.3	-0.4%
NS(=O)(=O)c1ccc(NC(=S)NCc2ccccc2)cc1	1.9%	11.9µM*	u	-9.2%	-0.4	2.2%
O=C(CN1C(=O)C(=O)N(CCC2=CCCCC2)C1=O)c1c[nH]c2ccccc12	x	-3.4%	6.8%	-10.7%	x	2.4%
COc1ccc2[nH]c(=O)c(CN(Cc3ccc(C)cc3)Cc3nnnn3CC3CCCO3)cc2c1 (stereo unspecified)	-2.4%	-6.7%	12.4%	-6.4%	-47.2*	3.1%
COc1cccc(N2CCN(c3ccc4nnc(CCC(=O)N5CCC(C)CC5)n4n3)CC2)c1	-4.4%	23.8µM*	-27.6%	-8.0%	2.1	-0.4%
Cc1ccc(C(NC(=O)N2CCCC2)C(Cl)Cl)cc1F (stereo unspecified)	5.3%	-8.3%	u	-4.6%	5.8	4.2%
CC1=C(C(N)=O)S(=O)(=O)c2ccccc21	0.6%	21.2µM*	u	-22.8%	1.0	3.4%
Cc1ccc(S(=O)(=O)c2ccc([N+](=O)[O-])o2)cc1	x	0.844µM*	44.7µM*	-14.5%	x	x
Oc1cccc(C(=S)N2CCN(Cc3ccccc3)CC2)c1	-1.7%	15µM*	-27.2%	-22.8%	4.6	0.3%
O=C(Cn1c(=O)n(CCCS(=O)(=O)C2CCCCC2)c(=O)c2ccccc21)Nc1ccc(F)c(Cl)c1	x	x	-4.2%	-20.7%	x	x
CC(C)C(=O)Nc1ccc(N2CCCC2)cc1	0.3%	-2.6%	11.6%	-8.4%	-32.0*	-5.0%
SMILES	GALK inhibitor	PLK1 PBD block	VDR inhibitor	USP1-UAF1 inh	Coupling enz	USP2a inh
COC(=O)c1ccc(C(=S)N2CCOCC2)cc1	-0.2%	11.9µM*	-1.0%	4.0%	4.8	0.2%
COc1ccccc1Nc1ccc(Nc2ccccc2OC)nn1	-0.3%	-0.8%	-0.6%	-7.2%	2.4	0.7%
CC(C)/C=N/NC(=O)c1ccc(Cl)cc1	2.4%	26.7µM*	u	-17.1%	0.2	1.6%
CCN(CC)S(=O)(=O)c1cccc(-n2c(O)c(C=Nc3ccccc3C(=O)O)c3ccccc3c2=O)c1	-2.6%	23.8µM*	-12.7%	u	2.8	0.5%
O=C(COc1ccccc1/C=C1\SC(=O)NC1=O)Nc1ccccc1	-6.3%	u	-24.3%	-10.8%	1.0	4.7%
Cc1c(NC(=O)CSc2nnc(COc3ccccc3)n2-c2ccccc2)c(=O)n(-c2ccccc2)n1C	1.7%	5.8%	-4.3%	-4.6%	4.9	0.6%
CC(C)[C@H](NC(=O)NCCC1=CCCCC1)C(=O)O	0.1%	-10.4%	4.4%	-19.1%	8.4	-1.5%
COc1ccc(C(=O)c2ccccc2)c2c(O)ccc(C(=O)c3ccccc3)c12	-0.1%	-6.0%	17.0%	-7.4%	-0.5	-1.7%
Cc1ccc(-c2cc(C(=O)Nc3ccc(S(=O)(=O)Nc4nccs4)cc3)c3ccccc3n2)c(C)c1	1.4%	5.32µM*	-23.0%	-26.0%	-1.4	-1.7%
CCCC1O[C@@H]2C[C@H]3[C@@H]4CCC5=CC(=O)C=C[C@]5(C)[C@H]4[C@@H](O)C[C@]3(C)[C@]2(C(=O)CO)O1 (stereo partly specified)	-2.1%	-11.5%	-10.1%	-17.6%	0.4	3.2%
CC(C)c1cn(CC[C@@H]2CC[C@H](NS(=O)(=O)c3ccc(F)cc3)[C@@H](CO)O2)nn1	x	-8.2%	x	x	x	x
O=C(NCc1ccncc1)C12CC3CC(CC(C3)C1)C2	3.7%	-3.4%	-2.0%	1.1%	3.7	1.8%
CCOc1ccc(NC(=O)CN2CCN(CC(=O)c3ccc(OC)c(OC)c3)CC2)cc1	-4.5%	18.9µM*	-29.0%	-10.9%	1.8	0.5%
O=S(=O)(NC1=NCCC1)c1cccc(NS(=O)(=O)c2ccc(OC(F)(F)F)cc2)c1	0.7%	-4.6%	-23.4%	-2.9%	7.2	3.1%
O=C(O)c1cc(O)c2c(c1)[C@H]([C@H]1c3cc(C(=O)O)cc(O)c3C(=O)c3c(O[C@@H]4O[C@H](CO)[C@@H](O)[C@H](O)[C@H]4O)cccc31)c1cccc(OC3O[C@H](CO)[C@@H](O)[C@H](O)[C@H]3O)c1C2=O (stereo partly specified)	x	1.68µM*	u	7.08µM*	x	u
O=C1NC(=O)/C(=C\c2ccccc2OCc2ccc([N+](=O)[O-])cc2)N1	0.5%	23.8µM*	-20.6%	-22.0%	-1.7	-1.7%
COc1ccc(NC(=O)c2cc(-c3ccncc3)nc3ccccc23)c(OC)c1	x	6.8%	7.3%	-2.7%	x	1.1%
CCCC[C@@H](C=O)NC(=O)[C@H](CC(C)C)NC(=O)OCc1ccccc1	x	x	35.5µM*	x	x	x
Cc1cccc(C)c1NC(=O)CN1C(=O)COc2ccccc21	-8.3%	1.6%	-10.7%	-9.1%	0.5	-0.5%
Cc1cc(C)c2c(CC(=O)NC(C)C)coc2c1	2.2%	-2.6%	-6.4%	-2.3%	5.8	9.6%
Cc1ccc(N(CC(=O)NCCc2ccc(Cl)cc2)S(=O)(=O)c2c(C)noc2C)cc1	-0.4%	-14.8%	-10.3%	-9.2%	x	0.1%
COc1cc(C(=O)OCc2cc(=O)oc3c(C)c(C)ccc23)ccc1OC(F)F	1.3%	23.8µM*	u	-22.1%	0.0	3.4%

Screens as filed in PubChem.
